An excerpt weighted towards active compounds, which were near 12% of everything screened.
VP16 counter: VP16 counterscreen qHTS for inhibitors of ROR gamma transcriptional activity. Drosophila S2 Gal4-VP16 UAS-luciferase, luminescence, 20 h. Potency, µM (highest dose often 53.6 µM), without a hit: at the highest dose activity, negative = inhibition, actives largely listed as inhibitors. 310,000 compounds, 3.5% hits. AID 2546, 2010;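 further: Gal4-VP16 expression switched on by copper sulfate through the metallothionein promoter; nearly all actives have a fitted effect of over 50% in size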
ALDH1A1 inh: qHTS Assay for Inhibitors of Aldehyde Dehydrogenase 1 (ALDH1A1); Purified ALDH1A1, NADH fluorescence, propionaldehyde substrate; Potency, µM (series often up to 75.3 µM), for the others: at the top dose activity, negative = inhibition, hits mostly inhibitors; 220,000 compounds, 7.3% hits; active means well fitted inhibition curve with a large enough effect, not every such curve was filed as active; inconclusive means small, poorly fitted or top-dose-only effect, or another doubt; inactive means no such curve, though single readings can be large or run the other way;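 further: plate controls were no enzyme wells and a reference inhibitor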
PLK1 PBD block: qHTS for Inhibitors of PLK1-PDB (polo-like kinase 1 - polo-box domain): Primary Screen. Serine/threonine-protein kinase PLK1 (Homo sapiens), P53350. Plk1 PBD binding of FITC phosphopeptide, fluorescence polarization. Potency, µM, without a hit: max response, negative = inhibition, usual class: inhibitors. 360,000 compounds, 2.8% hits. AID 720504, 2013; further: series mostly up to about 57 µM; nearly all actives have a fitted effect of over 65% in size
Target sequence (P53350 whole entry, looked up, the tested form may be a part): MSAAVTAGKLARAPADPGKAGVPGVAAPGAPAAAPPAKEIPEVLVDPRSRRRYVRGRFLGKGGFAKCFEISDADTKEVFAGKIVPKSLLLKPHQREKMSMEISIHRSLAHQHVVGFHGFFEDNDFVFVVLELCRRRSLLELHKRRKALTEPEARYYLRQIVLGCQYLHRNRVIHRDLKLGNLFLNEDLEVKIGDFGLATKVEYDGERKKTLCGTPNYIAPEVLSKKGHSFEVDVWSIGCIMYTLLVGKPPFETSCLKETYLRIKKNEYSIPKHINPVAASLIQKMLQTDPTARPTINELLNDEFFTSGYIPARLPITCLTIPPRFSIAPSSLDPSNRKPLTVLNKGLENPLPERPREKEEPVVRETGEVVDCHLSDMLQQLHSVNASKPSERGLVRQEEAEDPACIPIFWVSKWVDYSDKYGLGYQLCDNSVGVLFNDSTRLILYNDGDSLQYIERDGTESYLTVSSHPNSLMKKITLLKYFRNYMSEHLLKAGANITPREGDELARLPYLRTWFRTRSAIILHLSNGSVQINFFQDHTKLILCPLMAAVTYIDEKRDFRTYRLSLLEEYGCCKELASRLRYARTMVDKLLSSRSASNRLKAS
Sfp inh: qHTS Assay for Inhibitors of Bacillus subtilis Sfp phosphopantetheinyl transferase (PPTase) | Potency, µM, inactives show largest response in the series, negative = inhibition, hits mostly inhibitors | 310,000 compounds, 3.5% hits | AID 1490, 2009 | Biochemical Sfp PPTase activity, qHTS;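 further: the enzyme is Sfp with the accession as filed and its product quenches rhodamine fluorescence; 0% = enzyme reaction without inhibitor and -100% = no enzyme wells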
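Reaction rates are the 30-min fluorescence difference (ex 525, em 598 nm) in wells containing 15 nM Sfp, 5 uM rhodamine-CoA and 12.5 uM BHQ-2-YbbR at pH 7.6 with 10 mM MgCl2.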
RORgamma inh: qHTS for inhibitors of ROR gamma transcriptional activity | Potency, µM (top dose mostly 53.6 µM), inactives show at the highest dose activity change, negative = inhibition, actives largely listed as inhibitors | 310,000 compounds, 5.4% hits | Nuclear receptor ROR-gamma (Mus musculus), P51450 | Drosophila S2 Gal4-RORgamma UAS-luciferase reporter, 20 h | AID 2551, 2010; further: nearly all actives have a fitted effect of over 60% in size
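In this cell-based reporter format, copper sulfate (700 uM final) drives Gal4–ROR gamma fusion expression from a metallothionein promoter in Drosophila Schneider cells; compounds preincubated 1 hr, reporter read after 20 hr at ambient temperature.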
Starred values were filed as active, the others as inactive; ? = inconclusive; · = no result shown; [ ] = another dose, or the depositor's remark. Unless noted, the call rests on the fitted dose curve; in most records, active means well fitted curve in the direction sought with a large enough effect; inconclusive means small, poorly fitted or top-dose-only effect, or another doubt; inactive means no such curve, though single readings can be large; an effect the other way counts as inactive or inconclusive. Unless noted, on the % scale 0 is the no-effect control and ±100 the full control effect; potency means the concentration at half of the fitted maximal effect.

SMILES	VP16 counter	ALDH1A1 inh	PLK1 PBD block	Sfp inh	RORgamma inh
CCN1CC2=C(OC(N)=C(C#N)C2c2cccs2)/C(=C/c2cccs2)C1 (stereo not given)	12.4%	17.8µM*	-16.6%	-8.1%	13.3%
COc1cccc(C(C)(O)c2nc(/C=C/c3ccccc3)cs2)c1 (stereo not given)	·	·	-18.1%	·	·
CCOC(=O)c1sc(=S)n(-c2ccc(Cl)cc2)c1SC	-2.1%	-16.4%	-16.3%	-11.3%	?
COC(=O)Cc1sc(-c2ccccn2)nc1-c1ccccc1	0.0%	?	4.74µM*	22.4µM*	-6.6%
Cc1cccc2nc(-c3cccnc3)c(NCCC(C)C)n12	?	?	-4.7%	11.9%	8.91µM*
COc1ccc(-c2coc3c(C(=O)Nc4cccc(C(C)=O)c4)cccc23)c(C)c1	·	·	-8.4%	·	·
CCN(CC)c1ccc(NC(=O)COC(=O)/C=C/c2nc3ccccc3s2)cc1	-2.1%	?	-4.8%	-9.7%	-24.2%
C#CCCCO/N=C1/C[C@@H](O)[C@@H](O)[C@@H]2[C@@H]3C(=O)N(CC)C(=O)[C@H]3CC[C@@H]12	-3.8%[10 µM]	11.9%[13.5 µM]	·	4.3%	3.6%[10 µM]
COc1ccc(C(C)=O)cc1CSc1nnc(-c2ccncc2)n1C	-5.4%	-0.3%	-10.0%	22.6%	-0.4%
CC(c1nc2ccccc2[nH]1)N(C(=O)Cc1csc2ccccc12)c1cccnc1 (stereo not given)	·	·	4.0%	·	·
O=C(Nc1nc2ccc(F)cc2s1)C1CCN(S(=O)(=O)c2cc([N+](=O)[O-])ccc2Cl)CC1	5.01µM*	?	-21.3%	?	?
Cc1cccc(N2CCN(C(=O)c3ccc(NS(=O)(=O)c4c(C)noc4C)cc3)CC2)c1C	-4.7%[0.365 µM]	14.1µM*	-3.8%	9.4%	-4.4%
O=CNc1cc(-c2cccc(F)c2)cn2c(-c3ccc(F)c(Cl)c3)cnc12	·	·	-18.0%	·	·
Cc1ccc(OCC(=O)N/N=C\c2c(C)[nH]n(-c3ccccc3)c2=O)c([N+](=O)[O-])c1	0.562µM*	1.9%	-8.3%	3.4%	0.501µM*
N#CCCN(C(=O)CSc1ccc2c(c1)OCCO2)c1ccccc1	4.8%	?	18.9µM*	-10.6%	-16.6%
COc1ccc(CNC(=O)COc2ccc(OC)cc2)cc1	-7.6%	·	-1.0%	1.3%	14.9%
COc1ccc(CN2CCNC(=O)C2CC(=O)N(C)Cc2nccs2)c(OC)c1 (stereo not given)	-9.1%	·	26.7µM*	17.4%	-15.4%
CC(C)COc1ccc(CNC(=S)NCc2ccccc2)cc1	17.8µM*	1.2%	-13.3%	12.5%	7.08µM*
CC(=O)Oc1ccc(/C=N/NC(=S)Nc2ccccc2)cc1	2.51µM*	7.8%	5.9%	-14.8%	2µM*
O=C(Nc1ccc(S(=O)(=O)Nc2cnc3ccccc3n2)cc1)c1cc(F)c(F)cc1Cl	3.4%	·	29.9µM*	20.8%	7.6%
N#Cc1ccc(C(=O)N2CCCCC2c2cc(C(=O)Nc3ccccc3Cl)no2)cc1 (stereo not given)	·	·	0.0%	·	·
CC(=O)c1ccc(OC2C=CC(C#Cc3ccc(Br)cc3)OC2CO)cc1 (stereo not given)	0.5%[10 µM]	?	·	5.1%	21.3%[10 µM]
CSc1nc(C)cc(Nc2ccc(O)c(CN3CCOCC3)c2)n1	·	1.6%[13.5 µM]	·	·	·
O=C(/C=C/c1cccc([N+](=O)[O-])c1)N1CCN(Cc2ccc3c(c2)OCO3)CC1	4.7%	?	-0.5%	4.4%	11.2%
COc1ccc(-c2ccc3c(c2)O[C@H](CN(C)C(=O)Nc2ccccc2F)[C@@H](C)CN([C@H](C)CO)S3(=O)=O)cc1	·	·	-29.5%	·	·
SMILES	VP16 counter	ALDH1A1 inh	PLK1 PBD block	Sfp inh	RORgamma inh
Cc1cccc(Cn2ncc(Cl)c(Cl)c2=O)c1	?	?	-11.3%	4.3%	?
O=C(/C=C/c1ccccc1Cl)N1CCCN(C(=O)/C=C/c2ccccc2Cl)CC1	-7.6%	7.0%	3.2%	-11.4%	31.1%
O=C(Nc1ccccc1F)c1ccc([N+](=O)[O-])s1	-29.2%	-14.6%	-22.0%	0.6%	12.6µM*
COc1ccc(-c2cnc(N)n2CC2CCCO2)cc1 (stereo not given)	-12.6%	39.8µM*	26.7µM*	-8.3%	-13.3%
COc1ccc(S(=O)(=O)NC(=O)C2(C)CCN2C(=O)C(C)(C)c2ccccc2)cc1 (stereo not given)	·	·	-8.5%	·	·
c1cn(-c2cc(-c3ccc4c(c3)OCO4)ncn2)cn1	-9.0%	?	·	-1.3%	-20.4%
COc1ccc(OCCOCCOc2ccc(C)cc2[N+](=O)[O-])cc1	1.6%	25.1µM*	-7.7%	6.3%	28.3%
Cc1cccc(/C=C/C(=O)c2cc(Br)ccc(=O)c2O)c1	?	20µM*	21.2µM*	14.1µM*	-31.0%
CCc1ccc2[nH]c(=O)c(CN(Cc3nnnn3C3CCCC3)C3CCCCC3)cc2c1	3.7%	14.1µM*	-12.7%	-2.3%	18.5%
O=C(CNC(c1ccccc1)c1ccccc1)Nc1cc([N+](=O)[O-])ccc1Cl	-17.3%	7.08µM*	-8.0%	-21.5%	?
COCCOC(=O)c1c(C)nc(SCC(=O)Nc2cccc3ccccc23)c(C#N)c1-c1ccco1	-0.4%	?	-7.0%	7.94µM*	2.8%
CCOC(=O)c1sc(NC(=O)CN(CC(C)C)CC(C)C)c(C(=O)OCC)c1C	-2.1%	22.4µM*	-0.9%	10.3%	-25.4%
COc1ccc(S(=O)(=O)n2nc(OC(=O)c3ccncc3)cc2N)cc1	-1.0%	-9.8%	26.7µM*	-5.5%	5.2%
COc1ccccc1CNc1ccnc(-c2ccc(N(C)C)cc2)n1	14.1µM*	?	·	?	?
Fc1ccccc1COc1ccc(/C=N/NC(=S)NCc2ccccc2)cc1	1µM*	2.3%	1.7%	27.3%	0.891µM*
Cc1ccc(O)c(C(=O)CC(=O)c2cccc(F)c2)c1	7.08µM*	-8.2%	-13.3%	20.4%	7.94µM*
CC(=O)c1cccc(NC(=S)NCCc2ccc(Cl)cc2)c1	?	-3.0%	-16.1%	6.9%	12.6µM*
CC(C)(C)c1ccc(C(=O)N/C(N)=N/c2nc3ccccc3o2)cc1	0.4%	-5.5%	-1.8%	13.6%	1.0%
Nc1ncnc2c1ncn2[C@@H]1O[C@H](C(=O)Nc2ccc(C(=O)N3CCCCC3)cc2)[C@@H](O)[C@H]1O	·	·	-2.3%	·	·
CC(C)C1NC(=O)[C@H](CCCCN)NC(=O)[C@@H](Cc2c[nH]c3ccccc23)NC(=O)[C@H](Cc2ccc(O)cc2)NC(=O)[C@H](C)N(C)C(=O)[C@H](Cc2ccccc2)NC1=O (stereo not given in full)	·	-11.9%	·	·	·
O=C(Cn1cccc1C(=O)c1ccccc1)NCc1cccc(Cl)c1	-15.5%	4.1%	23.8µM*	-3.1%	10.1%
C=CCn1c(=O)c(C(=O)Nc2ncccc2C)c(O)c2ccccc21	·	·	-6.5%	·	·

Source: PubChem (National Center for Advancing Translational Sciences (NCATS))
